The results in this text go back to PubChem BioAssay (NCATS).

Inconclusive results are not listed. A call without a number means that no potency is given here. The source made the active and inactive calls. Calls come from the whole dose curve; as a rule, active = well fitted inhibition curve with a large enough effect; inconclusive = small, poorly fitted or top-dose-only effect; inactive = no such curve, though single readings can be large or run the other way. Where a SMILES comes first, the peptide text is derived from it. Bridges are numbered along the chain shown (N, C = ends). [ ]: non-standard residue; d: D form. The star is where a group is joined. X1 = CCC(C)C(N)C1=NC(C(=O)*)CS1; dOrn = NCCC[C@@H](N)C(=O)O

This assay concerns Zika virus NS2B-NS3 protease (unlinked complex). Nature of the assay: Primary screen GU Rhodamine qHTS for Zika virus inhibitors: Unlinked NS2B-NS3 protease assay (AID 1347159). Note: nearly all actives have a fitted effect of over 60% in size. The conditions noted are these: Recombinant ZIKV NS2B-NS3 protease, Rhodamine110 substrate fluorescence; series mostly up to 107 µM. A digest of the protocol: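 Unlinked NS2B/NS3, 25 nM; Rhod110 peptide, 1.5 microM; compounds, up to 114 microM. Reaction run 15 min at RT in 10 mM Tris-HCl pH 8.0, 0.01% Tween 20; kinetic fluorescence change fitted with a 4-parameter Hill model.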
Regarding `CO[C@H]1C=C2C(CC[C@H](O[C@@H]3O[C@H](CO)[C@@H](O)[C@@H](O)[C@H]3O)C2(C)C)[C@]2(C)CC[C@]3(C)C([C@H](C)C(O)C(C=C(C)C)O[C@@H]4O[C@H](CO)[C@@H](O)[C@@H](O)[C@H]4O)CC[C@@]3(C)C12` (some centres undefined), the Potency entry is “inactive”.
Turning to `COc1cc(C2c3cc(O)c(OC)cc3CC(CO)C2CO)ccc1O` (centres undefined), the Potency result is “inactive”.
For the compound `C[C@]12CCC[C@](C)(C(=O)O)C1CCC13C=C(CO)C(CCC12)C3` (some centres undefined), the Potency result is “inactive”.
Turning to `CC(/C=C/C1(O)C(C)CC(O)CC1(C)C)OC1OC(CO)C(O)C(O)C1O` (centres undefined), the Potency entry is “inactive”.
Then `C/C=C1\[C@H](O[C@@H]2O[C@H](CO)[C@@H](O)[C@H](O)[C@H]2O)OC=C(C(=O)OC)[C@H]1CC(=O)OC`, with “inactive”.
With `C=C1C[C@]23C[C@H]1CC[C@H]2[C@@]12C=C[C@H](O)[C@@](C)(C(=O)O1)[C@H]2[C@@H]3C(=O)O` the entry was “inactive”; with `CC1(C)CC[C@]2(C(=O)O[C@@H]3O[C@H](CO)[C@@H](O)[C@H](O)[C@H]3O)CC[C@]3(C)C(=CCC4[C@@]5(C)C[C@@H](O)[C@H](O)C(CO)(CO)C5CC[C@]43C)C2[C@@H]1O` (some centres undefined), “inactive”.
With `CC(C)(O)C1CCC2(C)C3C(O)C4C(C13)C42CO` (centres undefined), the Potency result is “inactive”.
Regarding `Cc1cc(C)c(S(=O)(=O)N(Cc2ccc(-c3cccc(S(C)(=O)=O)c3)cc2)Cc2ccc(C(F)(F)F)o2)c(C)c1`, the Potency result was “inactive”.
With `OC[C@H]1O[C@@H](OCCc2ccc(O)cc2)[C@H](O)[C@@H](O)[C@@H]1O` the entry was “inactive”.
Then `C=CC(C)(C)C1(CC2NC(=O)C3CCCN3C2=O)C(=O)Nc2cc3c(cc21)C=CC(C)(C)O3` (centres undefined), with “inactive”; and `O=C(O)Cc1nn(Cc2nc3cc(C(F)(F)F)ccc3s2)c(=O)c2nccnc12`, with “inactive”; and `C[C@@H]1C[C@H](O)/C=C/[C@H](O)[C@@H](O)CC(=O)O1`, with “inactive”.
Take `N[C@@H](CC(=O)N1CCn2c(nnc2C(F)(F)F)C1)Cc1[nH]nc2c(F)c(F)ccc12`: the Potency entry is “inactive”.
Take `CCC(C)(O)C(O)C(=O)OCc1ccc(O[C@@H]2O[C@H](CO)[C@@H](O)[C@H](O)[C@H]2O)c(OC)c1` (some centres undefined): the Potency result is “inactive”.
With `CC(=O)N(O)CCCCCN1C(=O)CCC1=O` the entry was “inactive”; with `COc1cc(/C=C/C(=O)OC2[C@H](O)CC(O)(C(=O)O)C[C@H]2O)ccc1O` (some centres undefined), “inactive”.
Turning to `OC[C@H]1O[C@@H](OC(CCCCc2ccc(O)cc2)CCc2ccc(O)cc2)[C@H](O[C@@H]2OC[C@](O)(CO)[C@H]2O)[C@@H](O)[C@@H]1O` (some centres undefined), the Potency result is “inactive”.
Take `COc1cc(/C=C/C(=O)OC2CC(OC(C)=O)C(OC(C)=O)C3C2CCC2C(=O)OC(c4ccoc4)CC23C)ccc1O[C@@H]1O[C@H](CO)[C@@H](O)[C@H](O)[C@H]1O` (some centres undefined): the Potency entry was “inactive”.
Turning to `C=C(C)C1CC2(CO)C(=CC1=O)CCC(O)C2C` (centres undefined), the Potency entry was “inactive”.
As for `Cc1c(CN(C)C(=O)/C=C/c2cnc3c(c2)CCC(=O)N3)oc2ccccc12`, the Potency result is “inactive”.
As to `CCN(c1cc(C#CCN2CCOCC2)cc(C(=O)NCc2c(C)cc(C)[nH]c2=O)c1C)C1CCC(N(C)CCOC)CC1` (centres undefined), the Potency entry was “inactive”.
On to `O=C(/C=C/c1ccccc1)OCC1=CC[C@@H]2C(C(=O)O)=CO[C@@H](O[C@@H]3O[C@H](CO)[C@@H](O)[C@H](O)[C@H]3O)[C@H]12`, for which the Potency entry is “inactive”.
In the case of `Cc1nc2c(-c3cnc(N)nc3)nc(N3CCOCC3)nc2n1C(C)C`, the Potency entry was “inactive”.
`C=C1CC[C@@H]2[C@](C)(CC[C@H](O)[C@@]2(C)CCC=C(C)C)[C@@H]1Cc1c[nH]c2ccccc12`: the Potency result is “inactive”.
With `CC(=O)O[C@H]1[C@H](Oc2ccccc2COC(=O)C2(O)C=CCCC2=O)O[C@H](CO)[C@@H](O)[C@@H]1O` (some centres undefined) the entry was “inactive”; with `O=C(C1CC1)N1CC[C@@H](Cc2n[nH]c(=O)n2-c2ccc(-c3ccc4occc4c3)cc2)C1`, “inactive”.
Turning to `COC1CC(=O)C23C(=O)NC(CC(C)C)C2C(C)C(C)=CC3/C=C(\C)CCC1O` (centres undefined), the Potency result was “inactive”.
Consider `Nc1nonc1C(=Nc1ccc(F)c(Cl)c1)NO`, for which the Potency entry was “inactive”.
Then `CC(=O)O[C@H](C[C@@H](C)[C@H]1C(=O)[C@H](O)[C@@]2(C)[C@@H]3CCC4C(C)(C)[C@@H](O[C@@H]5OC[C@H](O)[C@H](O)[C@H]5O)CC[C@@]45C[C@@]35CC[C@]12C)[C@@H]1OC1(C)C` (some centres undefined), with “inactive”.
Take `COC(=O)C[C@@H]1C(C(=O)O)=CO[C@@H](O[C@@H]2O[C@H](CO)[C@@H](O)[C@H](O)[C@H]2O)/C1=C\COC(=O)/C=C\c1ccccc1`: the Potency entry is “inactive”.
With `O=c1ccn(C2OC(CO)C(O)C2O)c(=O)[nH]1` (centres undefined) the entry was “inactive”; with `CCC(C)C(N)C1=NC(C(=O)N[C@@H](CC(C)C)C(=O)N[C@H](CCC(=O)O)C(=O)N[C@H](C(=O)N[C@H]2CCCCNC(=O)[C@H](CC(N)=O)NC(=O)[C@@H](CC(=O)O)NC(=O)[C@H](Cc3cnc[nH]3)NC(=O)[C@@H](Cc3ccccc3)NC(=O)[C@H]([C@@H](C)CC)NC(=O)[C@@H](CCCN)NC2=O)[C@@H](C)CC)CS1` (some centres undefined) (X1-L[dE]IK[dOrn]I[dF]H[dD]N; lactam 4-C), “inactive”.
Then `COC1=CC(=O)O[C@@H](CCc2ccccc2)[C@@H]1O`, with “inactive”; and `CC(=O)OC[C@@]12[C@@H](OC(C)=O)C[C@@H](C)[C@](C)([C@@H]3C[C@H]4C=CO[C@H]4O3)[C@H]1CCC[C@]21CO1`, with “inactive”.
Then `O=C(NN1CCCCC1)c1nn(-c2ccc(Cl)cc2Cl)c(-c2ccc(C#Cc3ccc(C(F)(F)F)cc3)s2)c1CNS(=O)(=O)N1CCCC1`, with “inactive”; and `COC1CC(=O)CCC(C)OC(=O)CC1O` (centres undefined), with “inactive”; and `CC1(CO)CC[C@]2(C(=O)O[C@@H]3O[C@H](CO)[C@@H](O)[C@H](O)[C@H]3O)CC[C@]3(C)C(=CCC4[C@@]5(C)C[C@H](O)[C@H](O[C@@H]6OC[C@@H](O)[C@H](O)[C@H]6O)[C@@](C)(CO)C5CC[C@]43C)C2C1` (some centres undefined), with “inactive”.
For the compound `OC[C@H]1O[C@@H](n2cnc3c(NCc4ccc(O)cc4)ncnc32)[C@H](O)[C@@H]1O`, the Potency result is “inactive”.
